PI5P4K alpha inh: qHTS for Inhibitors of phosphatidylinositol 5-phosphate 4-kinase (PI5P4K); max response, %; PI5P4Kalpha enzyme, ADP-Glo luminescence, 60 min; hits give low values; hit rate 1.2% among 330,000; Phosphatidylinositol 5-phosphate 4-kinase type-2 alpha (Homo sapiens), P48426; active = max response of -50% or lower; inconclusive = between -30% and -50%; inactive = -30% or higher; note: value at the top dose of about 77 µM
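PI5P4Kalpha ADP-Glo assay; 5 microM ATP final; 60 min RT reaction; HEPES pH 7.4/EGTA/CHAPS, 5% DMSO; controls lacking substrate or enzyme; luminescent end-point.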
HP1b binding inh: HTS for Inhibitors of HP1-beta Chromodomain Interactions with Methylated Histone Tails; Chromobox protein homolog 1 (Homo sapiens), P83916; AlphaScreen HP1-beta / biotin-H3K9me3 peptide binding; Potency, µM (titrated, usually from 114 µM), actives largely listed as inhibitors; hit rate 0.56% among 390,000; note: nearly all actives have a fitted effect of over 70% in size
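AlphaScreen: HP1-beta (50 nM) preformed 30 min with biotin-H3(1-18)K9me3 peptide (50 nM) in PBS pH 7.4, 0.01% Tween-20. Compound added for 30 min at RT, then streptavidin donor/nickel chelate acceptor beads (10 ug/mL) for 30 min.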
JMJD2A Tudor inh: qHTS Assay for Inhibitors of JMJD2A-Tudor Domain; Lysine-specific demethylase 4A (Homo sapiens), O75164; AlphaScreen JMJD2A-Tudor / H3K4me3 peptide binding; hit rate 4.4% among 390,000; Potency, µM (top dose mostly 114 µM), actives largely listed as inhibitors; note: nearly all actives have a fitted effect of over 50% in size
Target sequence (O75164 whole entry, looked up, the tested form may be a part): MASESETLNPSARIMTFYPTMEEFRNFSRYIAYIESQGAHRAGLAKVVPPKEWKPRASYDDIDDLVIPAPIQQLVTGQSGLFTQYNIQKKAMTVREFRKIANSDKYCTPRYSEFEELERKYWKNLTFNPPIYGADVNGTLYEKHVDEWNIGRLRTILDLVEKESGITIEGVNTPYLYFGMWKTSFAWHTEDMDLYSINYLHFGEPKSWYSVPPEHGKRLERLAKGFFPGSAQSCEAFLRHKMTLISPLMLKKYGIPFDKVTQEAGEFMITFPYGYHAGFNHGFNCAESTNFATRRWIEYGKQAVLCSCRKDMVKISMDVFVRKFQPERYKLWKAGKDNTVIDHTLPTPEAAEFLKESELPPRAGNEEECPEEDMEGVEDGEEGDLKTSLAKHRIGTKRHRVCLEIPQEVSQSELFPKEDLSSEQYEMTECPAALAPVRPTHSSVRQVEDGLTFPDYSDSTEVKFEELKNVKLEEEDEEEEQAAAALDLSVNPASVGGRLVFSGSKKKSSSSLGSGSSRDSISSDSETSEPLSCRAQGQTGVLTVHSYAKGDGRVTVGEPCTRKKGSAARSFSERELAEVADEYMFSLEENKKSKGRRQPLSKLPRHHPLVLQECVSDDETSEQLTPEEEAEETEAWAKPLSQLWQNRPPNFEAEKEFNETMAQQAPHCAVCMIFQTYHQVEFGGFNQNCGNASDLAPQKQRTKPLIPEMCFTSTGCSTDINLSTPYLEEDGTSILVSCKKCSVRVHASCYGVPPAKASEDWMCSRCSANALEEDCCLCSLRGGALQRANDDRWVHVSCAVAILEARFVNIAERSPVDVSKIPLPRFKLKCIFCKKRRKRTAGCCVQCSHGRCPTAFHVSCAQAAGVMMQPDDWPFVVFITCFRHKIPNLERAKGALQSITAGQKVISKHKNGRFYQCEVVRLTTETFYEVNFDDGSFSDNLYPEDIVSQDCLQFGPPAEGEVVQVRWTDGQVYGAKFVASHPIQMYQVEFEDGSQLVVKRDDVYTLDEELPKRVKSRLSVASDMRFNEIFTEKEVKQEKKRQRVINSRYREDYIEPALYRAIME
G9a inh: qHTS Assay for Inhibitors of Histone Lysine Methyltransferase G9a; Histone-lysine N-methyltransferase EHMT2 (Homo sapiens), Q96KQ7; G9a H3K9 monomethylation, AlphaScreen, 2 h; Potency, µM (doses to about 102 µM), hits mostly inhibitors; hit rate 8.8% among 350,000; AID 504332, 2011; note: nearly all actives have a fitted effect of over 75% in size
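Methyltransferase reactions run at room temperature for 2 h (20 nM enzyme, 500 nM biotin-H3K9 peptide, 20 uM SAM) after a 15 min compound preincubation; product detected by AlphaScreen beads and anti-H3K9me1 antibody.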
L3MBTL1 block: qHTS Assay for the Inhibitors of L3MBTL1. Lethal(3)malignant brain tumor-like protein 1 (Homo sapiens), Q9Y468. AlphaScreen L3MBTL1–H3K9me1 peptide binding. Potency, µM (series often up to 57.1 µM), actives largely listed as inhibitors. hit rate 0.66% among 230,000; note: nearly all actives have a fitted effect of over 60% in size
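AlphaScreen assay: L3MBTL1 (50 nM final) was preincubated 30 min at room temperature with biotinylated H3(1-15)K9me1 peptide (75 nM final), then 30 min with library compounds; streptavidin donor and nickel chelate acceptor beads (10 ug/mL final) added, 30 min dark.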
BAZ2B block: qHTS Assay for Inhibitors of BAZ2B; hit rate 4.4% among 360,000; AlphaScreen BAZ2B-H3K14Ac peptide displacement; Potency, µM (titrated, usually from 114 µM), hits mostly inhibitors; note: nearly all actives have a fitted effect of over 60% in size
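BAZ2B 50 nM plus b-H3(5-23)K14Ac 50 nM, PBS pH 7.4/0.01% Tween-20, 30 min RT; compound added (max 110 uM), 30 min RT; streptavidin donor/Ni-chelate acceptor beads 10 ug/mL final, 20 min dark; AlphaScreen read.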
Numbers stand for hits; – = inactive; ? = inconclusive; · = no result given; [ ] = remark or other dose. Shown are actives, neighbours in structure and some others; about 11% of the full set was active somewhere. Unless noted, calls come from the whole dose curve; as a rule, active = well fitted inhibition curve with a large enough effect; inconclusive = small, poorly fitted or top-dose-only effect; inactive = no such curve, though single readings can be large or run the other way.

SMILES	PI5P4K alpha inh	HP1b binding inh	JMJD2A Tudor inh	G9a inh	L3MBTL1 block	BAZ2B block
CCN1CCC2(CC1)N=C(c1ccc(F)cc1)C(=S)N2	–	–	–	11µM	·	–
CCOc1ccc(-c2nnc(SCC(=O)Nc3cccc(OC)c3)nc2-c2ccc(OCC)cc2)cc1	·	–	–	–	·	–
CC1Cc2cc(/C(O)=C3/C(=O)C(=O)N(CCN4CCOCC4)C3c3cccc(Cl)c3)ccc2O1 (stereo unspecified)	–	–	–	–[12.7 µM]	–	–
COc1cccc(C2C(C(=O)Nc3ccc(Cl)cc3)=C(C)Nc3c(C(=O)Nc4ccccc4)cnn32)c1OC (stereo unspecified)	·	–	–	–	·	–
C=CCn1c(-c2ccccc2[N+](=O)[O-])n[nH]c1=S	–	–	–	15.8µM	–	?
O=S(=O)(c1ccc2c(c1)OCCO2)N1CCN(S(=O)(=O)c2cccc[n+]2[O-])CC1	·	·	–	·	·	·
Cc1cc2nc(/C(C#N)=C\c3ccc(-c4ccccc4C(=O)O)o3)[nH]c2cc1C	–	–	–	?	–	?
Cc1ccc(NC(=O)Cn2c(-c3ccc4c(c3)OCO4)cn(-c3ccccc3)c2=O)cc1C	·	–	?	?	·	–
COc1ccc(Cc2nnc(N/N=C(\C)c3ccccc3)[nH]c2=O)cc1OC	–	–	–	·	–	35µM
COc1ccc(/C=C2\SC(=O)N(CC(=O)Nc3cccnc3)C2=O)cc1OC	–	–	–	?	–	–
CC(C)CC(=O)NC(NC(=S)Nc1ccccc1)C(Cl)(Cl)Cl (stereo unspecified)	–	–	–	32µM	–	–
CC1CCc2[nH]c3ccc(C(=O)N(C)CC(=O)Nc4ccc(F)cc4)cc3c2C1 (stereo unspecified)	–	?	?	?	·	?
Nc1c(C(=O)NC2CC2)sc2nc3c(c(-c4ccco4)c12)CC/C3=C/c1ccco1	-96.2	14.1µM	7.08µM	3.16µM	0.891µM	–
C=CCc1c(C)nc2nc(SCC(=O)Nc3ccc(OCC)cc3)nn2c1C	·	–	–	–	·	–
COc1ccc(-c2[nH]c(-c3ccc(F)cc3)nc2SCC(=O)NCc2ccco2)cc1OC	–	–	–	89.1µM	–	–
CCOC(=O)c1c(N2C(=O)Nc3ccccc3N2O)n[nH]c1-c1cccc(Cl)c1	-66	–	–	–	·	–
CCOC(=O)Cn1c(=O)n(C2CCCCC2)c2nc(-c3ccccc3Cl)nc(C(N)=O)c21	·	–	–	–	·	–
Cc1[nH]n(-c2ccc(Cl)cc2)c(=O)c1C(=O)c1ccccc1	–	–	–	·	–	–
CCOC(=O)CSc1nnc(CNc2cccc(Cl)c2)n1C	–	–	?	–	–	–
Cc1cc(NC(=O)C2CC2)ncc1NC(=O)c1ccccn1	–	–	–	?	–	79.4µM
COCCNC(=O)C1CCCN(Cc2cccc(Cl)c2)CC1 (stereo unspecified)	–	·	·	·	·	·
Cc1nnc2n(c1=O)N=C(c1ccc(Cl)cc1)CS2	–	–	–	70.8µM	–	–
CCN(CC)CCCNCC(=O)Nc1ccc2c(c1)CCC2	–	?	28µM	35µM	–	56µM
OCCN1CCN(CCOc2cccc(Cl)c2)CC1	–	–	?	·	–	?
CC1NC(=O)c2ccccc2-n2c1nc1cc(F)ccc1c2=O (stereo unspecified)	·	·	·	–[0.501 µM]	–	–
C/C=C/c1ccc(OCCCCOc2ccc(OC)cc2)c(OC)c1	–	–	–	–	–	–
COc1cc(-c2nc(-c3ccccc3)c(-c3cccs3)[nH]2)cc(OC)c1O	–	?	45µM	–[12.7 µM]	·	50µM
CCN(CC)S(=O)(=O)c1ccc(O)c(NS(=O)(=O)c2ccccc2F)c1	–	?	–	1.4µM	–	–
O=C(NCc1cccc(F)c1)c1ccc2nc(CCc3ccccc3)oc2c1	·	–	–	–	·	–
Cc1ccc(OCCC(=O)N2CCN(c3ccc(O)cc3)CC2)cc1	–	–	14µM	11µM	–	–

Source: PubChem (National Center for Advancing Translational Sciences (NCATS))
